Rows were chosen to be rich in hits. Some 2.5% of all compounds tested hit in one or more screens of this group.
Cruzain noTriton = inhibitors of Trypanosoma cruzi cruzain without detergent; purified cruzain, Z-FR-AMC fluorescence, no detergent; Potency, µM, for the others: max response, negative = inhibition, actives largely listed as inhibitors; hit rate 2.3% among 200,000; AID 1476;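 also: plate controls were enzyme without inhibitor for no effect and buffer without enzyme for full effect; nearly all actives have a fitted effect of over 40% in size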
Target sequence (P25779 123-467 limits assumed): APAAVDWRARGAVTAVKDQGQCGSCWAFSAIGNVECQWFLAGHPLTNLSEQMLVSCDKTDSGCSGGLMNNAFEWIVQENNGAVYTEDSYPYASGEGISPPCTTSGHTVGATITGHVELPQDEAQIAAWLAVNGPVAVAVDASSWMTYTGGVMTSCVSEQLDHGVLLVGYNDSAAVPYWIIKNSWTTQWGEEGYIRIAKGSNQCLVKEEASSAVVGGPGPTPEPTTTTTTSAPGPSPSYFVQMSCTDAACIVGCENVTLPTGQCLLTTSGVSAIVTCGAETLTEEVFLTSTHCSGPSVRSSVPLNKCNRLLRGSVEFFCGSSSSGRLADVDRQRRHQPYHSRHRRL
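Purified cruzain at 1.5 nM, pre-incubated 15 min with compound at room temperature in 100 mM sodium acetate pH 5.5, 5 mM DTT, 0.00005% Triton X-100. Reaction started with 2 uM Z-FR-AMC; AMC fluorescence increase over 60 s gives rate.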
Cruzain inh Det = blocks cruzain activity in presence of Triton detergent; P25779; purified cruzain, Z-FR-AMC fluorescence, 0.01% Triton; Potency, µM, for inactives: max response, negative = inhibition, most hits filed as inhibitors; hit rate 0.43% among 200,000; AID 1478;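 also: plate controls were neutral wells for no effect and buffer without enzyme for full effect; nearly all actives have a fitted effect of over 40% in size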
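Cruzain (1.5 nM) preincubated 15 min at RT with compound in 100 mM sodium acetate pH 5.5, 5 mM DTT, 0.01% Triton X-100. Reaction started with 2 uM Z-FR-AMC; AMC fluorescence (ex 360/em 450 nm) change over 60 s gave rate.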
* marks the source's active call; other numbers are inactive results; ? = inconclusive. Calls follow the shape of the dose curve; as a rule, active = well fitted curve in the direction sought with a large enough effect; inconclusive = small, poorly fitted or top-dose-only effect, or another doubt; inactive = no such curve, though single readings can be large; an effect the other way counts as inactive or inconclusive. Potency is read from the fitted curve at half-maximal effect.

SMILES | Cruzain noTriton | Cruzain inh Det
COC(=O)[C@H](Cc1ccccc1)NC(=O)O[C@@H]1C(=O)c2ccc(OC)cc2O[C@H]1c1cccc(C(F)(F)F)c1 | 17.3% | -1.0%
CN(C(=O)CC(=O)Nc1ccc2nc3n(c(=O)c2c1)CCCCC3)c1ccccc1F | -2.7% | -4.4%
COc1ccc(NC(=O)Cn2c(SCc3cccc(Cl)c3)nc3ccncc32)c(OC)c1OC | 21.9% | -10.9%
COc1ccc(-n2ccn(CC(=O)Nc3ccccc3C(F)(F)F)c(=O)c2=O)cc1OC | -3.4% | -0.3%
O=C1/C(=C/c2ccc(F)cc2)SC(=S)N1Nc1ncc(C(F)(F)F)cc1Cl | ? | -7.7%
Cc1ccc(O)c(C(=O)c2cnc3onc(-c4ccc(F)cc4)c3c2)c1 | 12.6µM* | -4.0%
COc1c(N2C[C@@H]3CCCN[C@H]3C2)c(F)cc2c(=O)c(C(=O)O)cn(C3CC3)c12 | -6.3% | -7.9%
CCOC(=O)Nc1cc(C)ccc1OC | -12.4% | 8.2%
Cc1ccccc1CSc1nnc(NC(=O)C2COc3ccccc3O2)s1 (stereo unspecified) | ? | -3.9%
Cc1ccc(C)c(CN2C(=O)C3CCCN3c3ccc(C#N)cc32)c1 (stereo unspecified) | 15.8µM* | -5.4%
CCc1cccc(C)c1NC(=O)CN1C(=O)C2(SCC(=O)N2c2cc(C)cc(C)c2)c2ccccc21 (stereo unspecified) | -15.8% | -3.1%
COc1ccc(-c2[nH]n(-c3ccc([N+](=O)[O-])cc3)c(=O)c2C=NCc2ccncc2)cc1 | ? | -3.6%
Cc1cccc(CC2C(=O)Nc3ccccc32)c1 (stereo unspecified) | 5.2% | -4.5%
Cc1sc2nc(CN3CCCC3)nc(N3CCN(S(=O)(=O)c4cccs4)CC3)c2c1C | 15.8µM* | 0.0%
Cn1cc(S(=O)(=O)CC(=O)Nc2ccc3c(c2)OCCO3)c2ccccc21 | 1.0% | 8.1%
COc1ccccc1NC(=O)c1c(-c2ccc(C)cc2)nnc2ccccc12 | -19.0% | -4.1%
O=C(N/N=C\c1ccc2c(c1)OCO2)c1ccco1 | -0.2% | -7.9%
CCc1ccc(CNC(=O)COc2cc(=O)n(CC)c3ccccc23)cc1 | 22.8% | -1.3%
COc1ccc(/C=N/NC(=O)c2nn(-c3ccc(C)c(C)c3)c(=O)c3ccccc23)cc1 | -10.7% | -6.4%
CC(C)Cc1nn2c(=O)cc(COC(=O)c3ccc(NC(=O)CCc4ccccc4)cc3)nc2s1 | -13.6% | 0.9%
COc1ccc(-c2[nH]n(-c3ccc([N+](=O)[O-])cc3)c(=O)c2C=NCc2ccc(F)cc2)cc1 | 25.1µM* | -5.6%
COc1ccc(OCCSCc2nnc(NC(=O)Nc3ccc(Cl)cc3)s2)cc1 | 12.6µM* | -2.1%
CSCCC(NC(=O)OC(C)(C)C)C(=O)NC(CC(C)C)C(N)=O (stereo unspecified) | -2.4% | -0.7%
Cc1cc(OCC(=O)Nc2ccc(N3CCN(C(=O)c4ccco4)CC3)cc2)cc(C)c1Cl | 0.8% | -0.3%
CCOC(=O)CN1C=C(c2ccc3ccccc3n2)C(C[N+](=O)[O-])c2ccccc21 (stereo unspecified) | 25.1µM* | -3.7%
SMILES | Cruzain noTriton | Cruzain inh Det
N#C/C(=C\C1=C(N2CCOCC2)C(=C/c2cccc([N+](=O)[O-])c2)/CC1)C(=O)Nc1ccccc1F | 12.6µM* | -5.7%
COc1ccc(CC[N@+]2(C)COc3cc4oc(=O)cc(C)c4cc3C2)cc1OC | 7.5% | 1.7%
CCOC(=O)Cn1c(=O)oc2cc(S(=O)(=O)N3CCN(c4ccc(F)cc4)CC3)ccc21 | -0.8% | 0.8%
CCOC(=O)c1cc(C)n(CC2CCC(C(=O)Nc3cccc(C)c3)CC2)c1C (stereo unspecified) | -2.1% | -7.3%
Nc1nnc(CC(=O)N/N=C/c2ccc(-c3ccccc3Cl)o2)s1 | -14.8% | -16.0%
CN(C)c1cccc2c(C=C(C#N)C#N)ccc(N(C)C)c12 | 20µM* | 20µM*
O=C(CNC(=O)c1ccccc1F)OCC(=O)N1CCCc2ccccc21 | 10µM* | 10µM*
Cc1ccc(Sc2ccc(N3CCCC(C(=O)Nc4ccc(F)cc4)C3)nn2)cc1 (stereo unspecified) | -20.8% | -6.3%
O=S(=O)(c1ccccc1)N1CCC[C@@]2(CCN(c3cccc(-c4ccccc4)c3)C2)C1 | 3.98µM* | 0.7%
Cc1cccc(-c2nc(CCNC(=O)c3ccccc3Br)cs2)c1 | -5.7% | -12.0%
CCOC(=O)c1cccc(NC(=O)CSc2ncc3c(n2)-c2ccc(Cl)cc2N(Cc2ccccc2)S3(=O)=O)c1 | -26.9% | -3.7%
CCOc1ccc(S(=O)(=O)N2CCN(c3ccc(C)cc3C)CC2)c2ccccc12 | 3.16µM* | -1.0%
Cc1cc(C)c2nc(SCC(=O)Nc3ccc(S(=O)(=O)N4CCCC4)cc3)c(C)cc2c1 | 12.6µM* | -8.4%
O=c1oc2ccccc2cc1-c1csc(NN=C2CCCC2)n1 | -11.6% | -9.8%
S=C(Nc1ccccc1)Nc1nc2ccccc2n1CCOc1ccc(Cl)cc1 | 10µM* | 2.9%
CSc1nn(Cc2ccccc2C)c(NC(C)=O)c1S(=O)(=O)c1ccc(C)cc1 | 22.2% | -3.8%
C=CCOc1ccc2cccc(/C=N/NC(=O)c3cc4cc([N+](=O)[O-])ccc4s3)c2c1 | 6.31µM* | 0.5%
Cc1ccccc1C(=O)Nc1ccc(C(=O)NNC(=O)CCCOc2ccc(Cl)cc2Cl)cc1 | 10µM* | 3.1%
Nc1cccc2c(N)cccc12 | 1.9% | -5.2%
CCc1ccccc1NC(=O)Nc1ccc2c(c1)N(CC)C(=O)c1ccccc1S2 | -6.0% | -2.6%
Cc1ccc(-n2cc(C(=O)Oc3ccc(F)cc3)c3ccccc3c2=O)cc1 | -29.6% | -5.7%
O=C(/C=C/c1cccc([N+](=O)[O-])c1)c1cccs1 | -1.0% | -2.0%
COc1ccc(-c2nc(SCCOc3cc(C)ccc3C(C)C)n3[nH]c(=O)cc3n2)cc1 | 4.6% | 0.0%
COc1cccc(NS(=O)(=O)c2ccc3[nH]cc(C(=O)NCCc4ccc(C)cc4)c(=O)c3c2)c1 | 12.6µM* | 2.9%
COCCCNC(=O)CCc1c(C)nc2cc(-c3ccc(Cl)cc3)nn2c1C | ? | -1.7%
SMILES | Cruzain noTriton | Cruzain inh Det
CC(C)(C)NC(=O)NC(=O)COC(=O)CNC(=O)c1cccc(F)c1 | ? | 22.4µM*
Cc1cccc(N2CCN(C(=O)c3cccn4c(=O)c5cc(Cl)ccc5nc34)CC2C)c1 (stereo unspecified) | -1.3% | 1.2%
Cc1cc(C)cc(NC(=O)/C(C#N)=C/c2cn(CC(=O)NCc3ccco3)c3ccccc23)c1 | 15.8µM* | -1.8%
Cc1ccc(CN2CCc3nc(N4CCN(C)CC4)ncc3C2)s1 | -1.9% | -1.0%
C[N+](C)(C)CC(=O)N/N=C\c1ccncc1 | -5.4% | 0.7%
COCCNc1ncnc2ccc(-c3ccccc3C(F)(F)F)cc12 | -4.7% | -2.3%
COc1cc(/C=N/Nc2cccc(C)c2)ccc1OC(=O)c1ccco1 | 15.8µM* | -2.4%
COc1cc(OC)c(NS(=O)(=O)c2c(C)nc3sc(C)cn3c2=O)cc1Cl | 9.9% | -4.4%
O=C(NC(=S)Nc1ccccc1O)c1ccc(-c2ccc(Cl)cc2)o1 | 15.8µM* | 5.3%
Cc1ccc(CCNC(=O)c2nn(C)c3c2CSc2ccccc2-3)cc1 | -9.1% | -4.1%
CCOc1ccccc1NS(=O)(=O)c1c(-c2ccc(C)cc2)csc1C(=O)OC | ? | -7.8%
O=C(NCCc1ccccc1)C(=O)N/N=C/c1ccc2c(c1)OCO2 | 20µM* | 5.2%
N=C(N)c1ccc(/C=C\c2ccc(C(=N)N)cc2)cc1 | 3.16µM* | -24.7%
CCn1c(CN2CCCCC2)nc2cc(NC(=O)c3cccc([N+](=O)[O-])c3)ccc21 | -2.4% | -5.9%
c1csc(C2Nc3cccc4cccc(c34)N2)c1 | 7.94µM* | -8.1%
CCOC(=O)c1sc2ccccc2c1S(=O)(=O)N1CCN(c2ccccc2)CC1 | 31.6µM* | -4.3%
NNC(=O)Cc1cccnc1 | 0.0% | -1.2%
CCOC(=O)C(C(=O)c1ccccc1)[C@H](CCc1ccccc1)NC(=O)OC (stereo partly specified) | 1.8% | -0.5%
O=C(NC(=S)Nc1ccccc1N1CCCCC1)c1ccc(-c2cccc([N+](=O)[O-])c2)o1 | 5.01µM* | 2.3%

Assay outcomes from PubChem.
